In PubChem BioAssay AID1850 (Southern Research Specialized Biocontainment Screening …, 2009):
In all, about 310,000 compounds went through this assay and about 1,000 (0.32%) were called active. No rule for the calls is given here. A selection follows. Measured potencies and affinities stand elsewhere.

test: PhoP regulon inhibitors, Salmonella typhi PhoP promoter GFP reporter, confirmatory (AID 1850); conditions: fluorescence, 4 h, at 50 µM, active compounds read high;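 also: 0% = induced wells with vehicle and 100% = uninduced wells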

| Compound | inhibition |
| --- | --- |
| Cc1[nH]nc2c1C(c1ccccc1F)NC2=O (centres undefined) | 8.34% (inactive) |
| COc1cccc(NC(=O)N(CCN(C)C)C(C)c2cccnc2)c1 (centres undefined) | 1.53% (inactive) |
| Cc1ccc(NC(=O)CCn2cnc3ccccc3c2=O)cc1Cl | 5.48% (inactive) |
| CCOc1ccc(NS(=O)(=O)c2ccc(C(=O)NCC(c3ccc(OC)cc3)N3CCCC3)cc2)cc1 (centres undefined) | 4.44% (inactive) |
| Cc1cccnc1Sc1c([N+](=O)[O-])ncn1C | -0.07% (inactive) |
| O=C(Nc1cccnc1)C1CCC(CNS(=O)(=O)c2cccc3nsnc23)CC1 (centres undefined) | 8.22% (inactive) |
| CC(=O)c1cc(F)ccc1OCC(=O)N1CCCc2ccccc21 | 5.07% (inactive) |
| CN1CCN(c2ccccc2NC(=O)c2ccc(N3CCCC3)c([N+](=O)[O-])c2)CC1 | 20.3% (inactive) |
| O=S(=O)(Cc1ccccc1Cl)NCCc1ccccc1 | 0.01% (inactive) |
| CCOC(=O)c1sc(NC(=O)c2ccccc2)cc1C | 3.11% (inactive) |
| Cc1nc(NC(=O)c2ccccc2)sc1C | -2.8% (inactive) |
| Cc1sc(NC(=O)c2ccccc2)c(C(=O)c2ccccc2)c1C | -8.66% (inactive) |
| Cc1cc(NC(=O)c2ccccc2)cc(NC(=O)c2ccccc2)c1C | 2.54% (inactive) |
| O=C(CSc1cc([N+](=O)[O-])cc(S(=O)(=O)Cc2ccccc2)c1)NC1CC1 | -3.36% (inactive) |
| Cc1cccn2c(CNCC3OCCc4ccccc43)c(C(=O)N3CCCCC3)nc12 (centres undefined) | 2.24% (inactive) |
| COc1ccc(C(=O)NCCc2cc3ccc(C)c(C)c3[nH]c2=O)cc1OC | -4.33% (inactive) |
| O=C1OCC(CO)(CO)N=C1NNc1ccccc1Cl | 8.82% (inactive) |
| O=C1OCC(CO)(CO)N=C1NNc1cc(Cl)ccc1Cl | 6.11% (inactive) |
| Cc1cc(C)c(NC(=O)C2CCCN2CCO)c(C)c1 (centres undefined) | 6.37% (inactive) |
| COc1ccc(OC)c(NC2=NC3(CCCC3)N=C(N)N2)c1 | -3.8% (inactive) |
| Cc1cccc(NC2=NC3(CCCCC3)N=C(N)N2)c1C | 1.1% (inactive) |
| Cc1ccccc1NC1=NC2(CCCC2)N=C(N)N1 | -0.71% (inactive) |
| Cc1ccc(C)c(NC2=NC3(CCCCC3)N=C(N)N2)c1 | -8.53% (inactive) |
| Cc1ccc(NC2=NC3(CCCCC3)N=C(N)N2)c(C)c1 | 8.94% (inactive) |
| NC1=NC2(CCCC2)N=C(Nc2ccccc2)N1 | 0.23% (inactive) |

| Compound | inhibition |
| --- | --- |
| Cc1cc(C)cc(NC2=NC3(CCCCC3)N=C(N)N2)c1 | 18% (inactive) |
| COc1ccc(OC)c(NC2=NC3(CCCCC3)N=C(N)N2)c1 | -2.55% (inactive) |
| COc1ccc(S(=O)(=O)N2CCCc3ccccc32)cc1[N+](=O)[O-] | 1.36% (inactive) |
| Clc1ccc(-c2c[n+]3c(n2-c2ccccc2)SCC3)cc1 | 22.2% (inactive) |
| CCc1cc2cc(C)ccc2nc1SCC(=O)Nc1cc(C)on1 | -6.66% (inactive) |
| COc1cccc(CNC(=O)CC(NC(=O)c2ccccc2)c2ccccc2)c1 (centres undefined) | -2.43% (inactive) |
| O=[N+]([O-])c1cc(NCCO)c(N2CCCCCC2)c2nonc12 | -4.05% (inactive) |
| CCCS(=O)(=O)N1CCC(C(=O)NC2CCCC(C)C2C)CC1 (centres undefined) | 3.41% (inactive) |
| C[C@H](NC(=O)[C@@H]1Cc2ccccc2CN1)C(=O)Nc1ccc2c(c1)OCCO2 | -6.47% (inactive) |
| CCc1cccc2c(C(=O)COC(=O)c3ccccc3)c[nH]c12 | -6.08% (inactive) |
| CCc1cccc2c(C(=O)COC(=O)c3ccc(O)cc3)c[nH]c12 | -22.3% (inactive) |
| O=C(c1ccco1)N1CCN(C(=O)C23CC4CC(CC(C4)C2)C3)CC1 | -6.11% (inactive) |
| O=C(O)c1ccc(Nc2nc3ccc(Cl)cc3[nH]2)cc1 | -11.1% (inactive) |
| O=C(O)c1ccc(-c2nnn(Cc3cccc(C(F)(F)F)c3)n2)cc1 | 16.4% (inactive) |
| CC1CCC(NC(=O)c2ccc(S(C)(=O)=O)cc2)CC1 (centres undefined) | -20% (inactive) |
| CCc1ccc(NC(=O)[C@H](C)NC(=O)C2CCN(C(=O)[C@@H](N)C(C)C)CC2)cc1 | 3.36% (inactive) |
| CCN1CCN(CCNC(=O)C2CCN(Cc3nc(-c4ccc(Cl)cc4)oc3C)CC2)CC1 | 6.8% (inactive) |
| Cc1oc(-c2cccc(Cl)c2)nc1CN1CCC(C(=O)NC2CC2)CC1 | -4.63% (inactive) |
| CCN(CCNC(=O)C1CCN(Cc2nc(-c3ccc(Cl)cc3)oc2C)CC1)c1ccccc1 | 6.02% (inactive) |
| Cc1oc(-c2cccc(Cl)c2)nc1CN1CCC(C(=O)NCC2CCCO2)CC1 (centres undefined) | 1.34% (inactive) |
| COCCCNC(=O)C(F)(F)C(F)(F)C(=O)NCCCOC | -11.6% (inactive) |
| S=C(NCCc1ccccn1)Nc1ccccc1 | 7.23% (inactive) |
| Cc1cc(C)c(NC(=O)COc2nncc3ccccc23)c(C)c1 | -9.5% (inactive) |
| Cc1cccc(C)c1NC(=O)C[N+](C)(C)CC(O)COc1cccc2ccccc12 (centres undefined) | -1.2% (inactive) |
| CCn1cc(/C=C/C(=O)c2ccc(O)cc2)c(C)n1 | 2.07% (inactive) |

| Compound | inhibition |
| --- | --- |
| O=c1c2ccccc2nc(-c2ccc([N+](=O)[O-])cc2)n1-c1ccccc1 | -1.83% (inactive) |
| O=S1(=O)NC(=NC2CCCCCC2)c2ccccc21 | -8.09% (inactive) |
| c1ccc2c(c1)C(=NCC1CCCO1)NC2=NCC1CCCO1 (centres undefined) | -5.37% (inactive) |
| CCOC(=O)[C@@H]1[C@H]2COc3cc(OC)ccc3[C@H]2N2C(=O)N(c3ccc(C(F)(F)F)cc3)C(=O)[C@@]12C | -14.6% (inactive) |
| CCOC(=O)c1c(C)[n+]([O-])c2ccc3c(non3O)c12 | -9.19% (inactive) |
| CC(=O)c1c(C)[n+]([O-])c2ccc3c(non3O)c12 | 14.6% (inactive) |
| CCCn1c(SCC(=O)OCc2ccccc2)nc2c1c(=O)n(C)c(=O)n2C | -3.63% (inactive) |
| Cc1ccc(S(=O)(=O)N(C)C)cc1NC(=O)COC(=O)/C=C/c1ccc2ccccc2n1 | -5.07% (inactive) |
| CCOc1ccc(NC(=O)C(=O)NCCN2CCN(S(=O)(=O)c3ccccc3)CC2)cc1 | 3.61% (inactive) |
| O=C1[C@@H]2C(c3cccnc3)=NO[C@@H]2C(=O)N1c1ccc(Br)cc1 | -5.51% (inactive) |
| Oc1cccc2cc3cccc(O)c3c(O)c12 | 7.19% (inactive) |
| COc1cc2cccc(OC)c(=O)c2c(O)c1OC | -19.1% (inactive) |
| Cc1ccc(S(=O)(=O)NCC2CCC(C(=O)N3CCN(C)CC3)CC2)cc1 (centres undefined) | 5.88% (inactive) |
| CC(C)(C)Cc1nnc(NS(=O)(=O)c2ccc([N+](=O)[O-])cc2)s1 | -2.4% (inactive) |
| OCCNc1nc(N2CCCCC2)nc2ccccc12 | 4.37% (inactive) |
| CC(Nc1nc(N2CCNCC2)nc2ccccc12)c1ccccc1 (centres undefined) | 17.9% (inactive) |
| CC(Nc1nc(-c2ccccc2)nc2ccccc12)c1ccccc1 (centres undefined) | 18% (inactive) |
| CC(Nc1nc(N2CCN(S(C)(=O)=O)CC2)nc2ccccc12)c1ccccc1 (centres undefined) | -4.59% (inactive) |
| CC(C)S(=O)(=O)c1nsc2nc(=O)c(/C=C3\C=Nc4ccccc43)c(N)n12 | -9.31% (inactive) |
| Cc1occc1C(=O)NNC(=O)Nc1ccc([N+](=O)[O-])cc1 | 0.48% (inactive) |
| CC(C)(Oc1ccc(Cl)cc1)C(=O)NCCN1C(=O)S/C(=C/c2cccnc2)C1=O | -8.14% (inactive) |
| O=C(CN1CCN(Cc2ccc3c(c2)OCO3)CC1)Nc1ccc(F)cc1 | 2.19% (inactive) |
| O=C(O)C1C2C=CC(O2)C1C(=O)NCc1ccc2c(c1)OCO2 (centres undefined) | 4.49% (inactive) |
| O=C(O)C(Cc1c[nH]c2ccccc12)NS(=O)(=O)c1ccc2ccccc2c1 (centres undefined) | -4.9% (inactive) |
